The results in this text go back to the supplement of paper PMC6555819.

The subject of this test is VDR homodimer (NR concentration 270 nM). The test is described as follows: PBM binding z-score (relative to random genomic background probes); higher = stronger binding; sequences stand for … in GC…GCGATTGACAGCGTAGAATGAAGG
A digest of the protocol: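 The probes on custom Agilent 4×180K protein-binding microarrays were double-stranded, with 34-nt variable regions bearing direct-repeat seeds, single-nucleotide variants, half-site ablations and random human genomic background sequences. Incubation lasted 1 h with ligand-free nuclear receptor dimers in PBS pH 7.4, 2% milk, 0.02% Triton X-100, 1 mM DTT, 0.2 mg/mL BSA and 0.4 mg/ml salmon testes DNA. Antibodies against each partner (one per run) detected bound dimers, and fluorescence scans were regression-normalized. Binding z-scores take the random background probes as reference.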
With CAAACTAGGTCGAAGGTCAAAGTCGAGCCAACCA, the PBM binding z-score was 1.71. For GCGACTGGGGCATCAGCAGGTTACTATAACTTAA the value was 0.0737; for CGAACGAGGCCATGAGTTGATAGCAAATGCCGAT, 0.777.

The sequence ATCGAAATGTCGACGAGGTGAGTATACACCGTTT yielded a PBM binding z-score of -0.13. As to CCTACTGCGCCAAAAAGGTCATTGATGCCGATAA, the PBM binding z-score was 3.24. TAGCCTAGGTCATGCGAGCCAGTATAGTGTCGGC gave a PBM binding z-score of 0.235. CCTATTTGGTCAAGGTCACACACGCTATAGGTAC registered a PBM binding z-score of 3.03. Turning to GGAAAGAGGGCAAGTTGATAGCAGAGTTTGATGG, the PBM binding z-score came out at 1.93.

For ATACGTAGGTTAGCTGGGGTCATTCAGACTAGGC, the PBM binding z-score came to 4.13. The value for GGAACGAGGGCAAGTTTATAGCAGAGTTTGATGG was 2.89; that for TAGCCTAGGTCAGATCGGGCCAGTTTACGCTATA was -0.339; that for CCTTACGGCTCACGAGGTTATAGCACGACGAGCG was 0.564. For GCTTTTAGATCAAGGTTAAGAAAGACTAAGCTAA the value was -0.0628; for CGTCCAAGGTTAAAGGTCAGTGAAGAGATGACGG, 1.46. For AGAATGAGGTTGTACGTAGATCAGGGAAGAAAGT the value was 0.389. CCTAGCAGTCCAATCTGGGTCACTCAAGGCTTGA yielded a PBM binding z-score of 0.187. In turn, AGAACGAGGGCACGCTGAGTCGATAGCAGAGTAG displayed a PBM binding z-score of 0.912. For AGAATGAGGTTATACGTATATCAGGGAAGAAAGT the value was 0.832. For TCTAGTTGGTCAATGGTCACACACTCGAAATGCG the value was 0.178; for GGAACGAGGGCAAAGTAGATAGCATCTGTCGACG, 0.946. The value for AATACAGGGTCACTAGGACAGAGTAGGTACGAAT was 2.97. On to GTATCAAGGTGAATAGGTCGTTGATGAGTAGGCG, for which the PBM binding z-score is 0.555. The value for AGAATGTGGTTATACGTAGATCAGGGAAGAAAGT was -0.179; that for GCTCGGAGGACAAGGTCAGAGCTTTGTCCGTAGA was 0.705. In turn, CGTCAAAGTTCAACTAAGGTAGCGTAAAGCACGC had a PBM binding z-score of 4.01. Sequence CCTTACGGGTCAAGCTTATAGCACGGGTGGTACG came in with a PBM binding z-score of 0.754. As to TTACCAAGGTGAGCTGAGGTCGTTGACCCAACTC, the PBM binding z-score was 1.65. Regarding ATCTCGAGGTAAAGATAGTTCAGTGAATGCAAAT, the PBM binding z-score was found to be 0.272.

For the sequence GCGACTGGGGCAAAGCAGGTTACCATAAGGTTGG, the PBM binding z-score is -0.59. Consider CCCTACGGGTCAAGGTTATAGCACGGGTGGTACG, for which the PBM binding z-score came out at 1.07. For TCATTTAGGTAATACAGGTGAAAGTCGGCATCTA the value was 0.57. For CCTCGGAGGAGAACAGGAGGTCAGAGCTGCCAGA the value was 0.851; for CCTGCTAGGTCATCGTCAGCTAATCTACAGTATG, 0.596; for CGTCCATGGTCAATGCTAGGTCAGTGAAAGCATT, -0.0955.

Regarding AGAACGAGGGCCCGCTGAGTTGATAGCAGAGTAG, the PBM binding z-score is -0.586. For CCGCGGAGGACAGAAGGTCAGAGCTGTCCGCTTT the value was 0.1. For TCTTGTAGATCAAGCAGGTTATGAAAGCCTGAGT the value was -0.186. The value for ACTAGCAAGCCAAGGGTCACTCAAGATTAGTCCG was 1.08; that for CTACCAAGGTGAACAAGGTCGCTGATTACTATTC was 1.27; that for TCGAGTAGGTTACCAATGGGGTATTCAGCTTTCT was -0.39.
